From PubChem BioAssay AID1417 (Emory University Molecular Libraries Screening Center, 2008)
The whole screen tested about 1,100 compounds, of which about 880 (80%) were called active. How the calls were made is not given here. The set was probably picked from earlier hits. This is one part of the list. Potency and affinity values are given separately.

biological target: Induced myeloid leukemia cell differentiation protein Mcl-1 (Homo sapiens) (UniProt Q07820); experiment: Mcl-1/Noxa binding inhibitor potency, dose response, biochemical, TR-FRET (AID 1417); conditions: Mcl-1/Noxa peptide interaction, cell-free TR-FRET (terbium/rhodamine), 2 h; at 54 µM (top of the series);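 further: 100% = protein plus peptide without compound and 0% = peptide alone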
Sequence (Q07820 whole entry, looked up): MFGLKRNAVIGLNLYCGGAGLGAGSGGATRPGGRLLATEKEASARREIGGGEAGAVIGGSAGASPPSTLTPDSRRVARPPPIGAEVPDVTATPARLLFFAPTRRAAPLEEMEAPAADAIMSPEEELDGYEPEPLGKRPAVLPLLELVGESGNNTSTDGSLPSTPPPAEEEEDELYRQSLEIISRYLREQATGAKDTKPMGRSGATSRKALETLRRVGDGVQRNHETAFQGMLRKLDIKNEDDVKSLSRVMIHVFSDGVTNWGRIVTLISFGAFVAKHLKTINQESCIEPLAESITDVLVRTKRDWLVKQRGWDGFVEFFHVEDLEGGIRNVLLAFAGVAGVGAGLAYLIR

Percent of control (lower = inhibition), inactive:
c1ccc(Nc2cccc(Nc3ccccc3)c2)cc1 60.5%, CN(C)c1ccc(NC(=O)/C=C/c2c(Cl)cccc2Cl)cc1 80.1%, CCN1C(=O)/C(=C2/Sc3ccc(OC)cc3N2C)SC1=Nc1cccc(O)c1 54.8%, COc1ccccc1C1NC=C([N+](=O)[O-])C=C1[N+](=O)[O-] (stereo not drawn) 111%, CC1CCCCC1NC(=O)c1ccc2c(c1)[nH]c(=O)n2C1CCCC1 (stereo not drawn) 86.3%, Cn1c(=O)c2c(nc(NCc3ccco3)n2CC(O)COc2ccccc2)n(C)c1=O (stereo not drawn) 81.3%

Percent of control (lower = inhibition), active:
N=C1/C(=C\c2ccc(-c3ccc(C(=O)O)cc3)o2)C(=O)N=C2SC=C(c3ccccc3)N12 -1.95%, CN(C)c1ccc(NC(=O)Nc2cccc(Cl)c2)cc1 49.6%
